Where “and” joins values, the source holds several entries; their conditions need not be identical. Identical values can stand only once. Results filed as inconclusive are left out. A structure can be active in one record and inactive in another. Calls of active or inactive are those of the source. The calls were made as follows, unless noted: active = hit-call score of the fitted dose curve at least 0.9, where 1 is the maximum; inactive = score below 0.9.

Read-out in assay [1]: Monocyte Chemoattractant Protein-1 (MCP1), CCL2 (gene 6347)
As to the kind of experiment: BSK_SAg_MCP1: BioMAP Diversity Plus: SAg Assay for Monocyte Chemoattractant Protein-1 (MCP1) Biomarker Activity (AID 2283090). As to conditions: primary human HUVEC with PBMC; actives raise or lower the signal. In a few lines: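 MCP-1 levels in the endothelial–PBMC SAg co-culture were quantified by ELISA at 24 h post-dosing; both increases and decreases versus DMSO scored. Cytotoxicity monitored by SRB total protein in parallel cultures.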

Read-out in assay [2]: E-selectin (Homo sapiens) (UniProt P16581)
As to the kind of experiment: BSK_SAg_Eselectin: BioMAP Diversity Plus: SAg Assay for Eselectin Biomarker Activity (AID 2283091). Particulars: primary human HUVEC with PBMC; actives raise or lower the signal. In a few lines:
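Primary human endothelial cells and peripheral blood mononuclear cells were co-cultured and exposed to chemical for 24 hours. E-selectin levels were then quantified by ELISA, with bidirectional curve fitting normalised to DMSO controls.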

Read-out in assay [3]: Monokine induced gamma interferon (MIG), CXCL9 (gene 4283)
Briefly: BSK_SAg_MIG: BioMAP Diversity Plus: SAg Assay for Monokine induced gamma interferon (MIG) Biomarker Activity (AID 2283092). As to conditions: primary human HUVEC with PBMC; actives raise or lower the signal. In a few lines: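 ELISA readout of MIG/CXCL9; primary human umbilical vein endothelial cells co-cultured with peripheral blood mononuclear cells; 24 h post-dose; gain/loss fit vs DMSO baseline.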

Assay [4] can be described thus: BSK_SAg_PBMCCytotoxicity: PBMC Cytotoxicity Assessment in the BioMAP Diversity Plus: SAg Assay (AID 2283093).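 Also: PBMC viability measured as Alamar Blue reduction fluorescence at 546/580 nm; fitted both ways against DMSO so a hit may be loss or gain of signal.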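 As to AC50: PBMC superantigen activated with SEB plus TSST-1 one hour after compound addition.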 As to conditions: primary human HUVEC with PBMC. The gist of the method:
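HUVEC/PBMC co-culture; PBMC exposed to chemical 1 h before SEB and TSST-1 activation (20 ng/mL each), incubated 90 h, then Alamar Blue 6 h, fluorescence 546/580 nm. Bidirectional fit versus DMSO baseline.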

Read-out in assay [5]: Interleukin-8 (IL8), CXCL8 (gene 3576)
Briefly: BSK_SAg_IL8: BioMAP Diversity Plus: SAg Assay for Interleukin-8 (IL8) Biomarker Activity (AID 2283094). Particulars: primary human HUVEC with PBMC; actives raise or lower the signal. The gist of the method: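 Human umbilical vein endothelial cells co-cultured with PBMC, stimulated with superantigen; IL-8 measured by ELISA 24 h after chemical dosing. Bidirectional fitting versus DMSO; SRB staining in parallel cultures tracks cytotoxicity.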

A short description of assay [6]: BSK_SAg_Proliferation: Cell Proliferation Assessment in the BioMAP Diversity Plus: SAg Assay (AID 2283095). As to conditions: primary human HUVEC with PBMC. The gist of the method:
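Human umbilical vein endothelial cells co-cultured with PBMC; sulforhodamine B total-protein staining (0.1% SRB after 10% TCA fixation, absorbance 560 nm) at 96 h in sub-confluent culture. Fitted bidirectionally against DMSO.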

The nature of assay [7]: BSK_SAg_SRB: Viability Assessment in the BioMAP Diversity Plus: SAg Assay (AID 2283096).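 Also: cells read one day after compound addition; hits may be either gain or loss of signal compared with DMSO.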 As to conditions: primary human HUVEC with PBMC. In a few lines:
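Human umbilical vein endothelial cells co-cultured with PBMC, read 24 h after compound dosing. Total protein measured by sulforhodamine B staining (0.1% SRB after 10% TCA fixation, absorbance 560 nm); bidirectional fit versus DMSO baseline.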

The target in assay [8] is human CYP19A1, CYP19A1 (gene 1588) (UniProt P11511). As to the kind of experiment: NVS_ADME_hCYP19A1: NovaScreen (NVS) CYP450-related Enzyme Activity (ADME) Assay for human CYP19A1 (AID 2283098; active = hit-call score of the fitted dose curve at least 0.9, where 1 is the maximum;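 as to AC50: potency for inhibitors seen as loss of fluorescent enzyme signal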). The gist of the method: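 Recombinant enzyme in a cell-free format, read 0.5 h after dosing by fluorescence from a fluorogenic substrate. Loss of signal was fitted against acetonitrile as baseline. Primary screen in duplicate at 10 uM, actives then tested in concentration series.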
human CYP19A1, CYP19A1 (gene 1588), sequence (P11511 whole entry, looked up): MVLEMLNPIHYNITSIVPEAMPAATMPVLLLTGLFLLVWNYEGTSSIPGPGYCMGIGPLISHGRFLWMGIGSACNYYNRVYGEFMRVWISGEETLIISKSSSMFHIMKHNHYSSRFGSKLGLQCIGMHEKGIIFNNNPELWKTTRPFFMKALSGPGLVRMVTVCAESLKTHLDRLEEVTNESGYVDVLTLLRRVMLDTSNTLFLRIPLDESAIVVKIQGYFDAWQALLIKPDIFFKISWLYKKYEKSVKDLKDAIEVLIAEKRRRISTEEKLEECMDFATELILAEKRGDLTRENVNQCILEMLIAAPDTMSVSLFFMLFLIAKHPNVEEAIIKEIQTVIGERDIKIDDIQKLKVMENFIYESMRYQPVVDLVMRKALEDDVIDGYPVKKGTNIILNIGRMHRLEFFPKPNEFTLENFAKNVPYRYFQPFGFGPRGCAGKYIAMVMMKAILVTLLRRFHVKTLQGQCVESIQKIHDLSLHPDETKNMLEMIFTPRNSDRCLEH

Assay [9] has as its target human CYP1A1, CYP1A1 (gene 1543) (UniProt P04798). Briefly: NVS_ADME_hCYP1A1: NovaScreen (NVS) CYP450-related Enzyme Activity (ADME) Assay for human CYP1A1 (AID 2283100; active = hit-call score of the fitted dose curve at least 0.9, where 1 is the maximum). In a few lines:
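Compounds first went through duplicate single-concentration testing at 10 uM against purified CYP1A1. Those passing a threshold such as 30% inhibition entered singleton dose-response, highest concentration 20 uM. Signal was fluorescence measured after 1 hour.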

For assay [10], the target named is human CYP2B6, CYP2B6 (gene 1555) (UniProt P20813). Briefly: NVS_ADME_hCYP2B6: NovaScreen (NVS) CYP450-related Enzyme Activity (ADME) Assay for human CYP2B6 (AID 2283101; active = hit-call score of the fitted dose curve at least 0.9, where 1 is the maximum). In a few lines: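 Fluorescence-based enzyme activity of recombinant human CYP2B6, measured 1 h post-dose against acetonitrile vehicle baseline. Screened at a single concentration of 10 uM in duplicate before concentration-response follow-up.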
human CYP2B6, CYP2B6 (gene 1555), sequence (P20813 whole entry, looked up): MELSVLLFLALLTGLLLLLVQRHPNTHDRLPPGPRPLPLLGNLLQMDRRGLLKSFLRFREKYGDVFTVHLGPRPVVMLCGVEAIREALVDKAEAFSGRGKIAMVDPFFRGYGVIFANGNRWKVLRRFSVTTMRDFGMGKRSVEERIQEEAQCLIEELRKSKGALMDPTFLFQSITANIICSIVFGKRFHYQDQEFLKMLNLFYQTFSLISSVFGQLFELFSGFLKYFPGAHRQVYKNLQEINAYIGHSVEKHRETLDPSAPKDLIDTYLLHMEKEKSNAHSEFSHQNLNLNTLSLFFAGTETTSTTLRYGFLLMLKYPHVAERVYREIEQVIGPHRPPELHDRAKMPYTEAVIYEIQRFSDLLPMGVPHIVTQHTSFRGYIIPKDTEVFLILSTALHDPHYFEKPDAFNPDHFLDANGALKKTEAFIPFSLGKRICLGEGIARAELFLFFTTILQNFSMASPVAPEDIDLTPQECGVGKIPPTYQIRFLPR

The target in assay [11] is Cytochrome P450 2C18 (Homo sapiens) (UniProt P33260). Briefly: NVS_ADME_hCYP2C18: NovaScreen (NVS) CYP450-related Enzyme Activity (ADME) Assay for human CYP2C18 (AID 2283103). The gist of the method: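 Cell-free recombinant human CYP2C18 with fluorogenic substrate; fluorescence intensity read 0.5 h after dosing. Single-point screen at 10 uM in duplicate, then concentration-response up to 20 uM; loss of signal fitted against acetonitrile baseline.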
Cytochrome P450 2C18 (Homo sapiens), sequence (P33260 whole entry, looked up): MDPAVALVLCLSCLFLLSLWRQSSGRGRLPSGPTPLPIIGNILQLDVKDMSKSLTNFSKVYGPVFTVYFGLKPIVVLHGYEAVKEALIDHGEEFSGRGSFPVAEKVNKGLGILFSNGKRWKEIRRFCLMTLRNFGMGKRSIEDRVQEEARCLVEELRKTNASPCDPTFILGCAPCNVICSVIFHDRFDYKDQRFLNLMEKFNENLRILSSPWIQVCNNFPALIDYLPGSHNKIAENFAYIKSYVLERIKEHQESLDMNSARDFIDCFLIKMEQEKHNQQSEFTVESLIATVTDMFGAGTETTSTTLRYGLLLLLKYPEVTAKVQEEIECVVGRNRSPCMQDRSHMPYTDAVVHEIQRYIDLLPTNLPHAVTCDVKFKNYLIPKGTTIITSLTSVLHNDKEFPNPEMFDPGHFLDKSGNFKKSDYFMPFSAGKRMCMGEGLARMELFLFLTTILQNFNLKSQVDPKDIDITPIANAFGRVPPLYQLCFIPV

For assay [12], the target named is human CYP2C8, CYP2C8 (gene 1558) (UniProt P10632). As to the kind of experiment: NVS_ADME_hCYP2C8: NovaScreen (NVS) CYP450-related Enzyme Activity (ADME) Assay for human CYP2C8 (AID 2283104). In a few lines: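 Recombinant human CYP2C8 with fluorogenic substrate, 0.5 h, fluorescence intensity; signal loss fitted versus acetonitrile. Screened in duplicate at 10 uM, then actives run in concentration-response up to 20 uM.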
human CYP2C8, CYP2C8 (gene 1558), sequence (P10632 whole entry, looked up): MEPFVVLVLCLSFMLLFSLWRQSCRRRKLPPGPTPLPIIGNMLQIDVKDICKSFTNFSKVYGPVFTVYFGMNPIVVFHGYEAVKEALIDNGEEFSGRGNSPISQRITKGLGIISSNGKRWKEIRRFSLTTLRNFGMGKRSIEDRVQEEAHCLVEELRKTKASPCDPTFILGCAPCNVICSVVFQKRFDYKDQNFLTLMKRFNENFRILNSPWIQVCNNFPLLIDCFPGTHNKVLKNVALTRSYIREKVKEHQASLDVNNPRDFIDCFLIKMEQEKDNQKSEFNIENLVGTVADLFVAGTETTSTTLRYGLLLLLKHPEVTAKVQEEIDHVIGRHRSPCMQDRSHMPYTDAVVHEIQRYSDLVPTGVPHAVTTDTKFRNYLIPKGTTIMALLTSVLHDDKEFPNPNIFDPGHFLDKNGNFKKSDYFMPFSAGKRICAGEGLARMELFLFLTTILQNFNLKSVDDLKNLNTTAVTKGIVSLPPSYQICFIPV

Assay [13] concerns the target human CYP2J2, CYP2J2 (gene 1573) (UniProt P51589). Briefly: NVS_ADME_hCYP2J2: NovaScreen (NVS) CYP450-related Enzyme Activity (ADME) Assay for human CYP2J2 (AID 2283106; active = hit-call score of the fitted dose curve at least 0.9, where 1 is the maximum). In a few lines: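 Cell-free assay of recombinant CYP2J2 with a fluorogenic substrate, read 1 h after dosing; loss of signal versus acetonitrile. Primary screen at 10 uM in duplicate, then concentration-response up to 20 uM for chemicals passing threshold (e.g., 30% inhibition).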

For assay [14], the target named is human CYP2C9, CYP2C9 (gene 1559) (UniProt P11712). Briefly: NVS_ADME_hCYP2C9: NovaScreen (NVS) CYP450-related Enzyme Activity (ADME) Assay for human CYP2C9 (AID 2283108; active = hit-call score of the fitted dose curve at least 0.9, where 1 is the maximum). In a few lines: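 Recombinant human CYP2C9 expressed in SF9 cells, fluorogenic substrate, fluorescence read 0.75 h after dosing. Chemicals first run in duplicate at 10 uM, with actives followed in concentration series; loss of signal versus acetonitrile baseline.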
human CYP2C9, CYP2C9 (gene 1559), sequence (P11712 whole entry, looked up): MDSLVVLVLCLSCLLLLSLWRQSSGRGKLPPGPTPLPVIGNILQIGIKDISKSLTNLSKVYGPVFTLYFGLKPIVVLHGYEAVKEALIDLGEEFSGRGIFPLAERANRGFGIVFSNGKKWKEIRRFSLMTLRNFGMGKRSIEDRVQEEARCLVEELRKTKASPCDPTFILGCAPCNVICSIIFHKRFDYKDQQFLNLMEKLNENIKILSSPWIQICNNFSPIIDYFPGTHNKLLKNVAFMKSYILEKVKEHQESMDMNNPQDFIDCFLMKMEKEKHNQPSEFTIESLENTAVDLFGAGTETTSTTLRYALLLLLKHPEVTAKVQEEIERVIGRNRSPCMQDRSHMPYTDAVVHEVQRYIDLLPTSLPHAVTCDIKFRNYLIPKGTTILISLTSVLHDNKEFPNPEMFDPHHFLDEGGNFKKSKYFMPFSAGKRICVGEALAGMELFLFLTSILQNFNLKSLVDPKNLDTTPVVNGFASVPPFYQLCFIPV

The target of assay [15] is Cytochrome P450 2C19 (Homo sapiens) (UniProt P33261). Briefly: NVS_ADME_hCYP2C19: NovaScreen (NVS) CYP450-related Enzyme Activity (ADME) Assay for human CYP2C19 (AID 2283113; active = hit-call score of the fitted dose curve at least 0.9, where 1 is the maximum;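 also: potency for inhibition seen as loss of fluorescent signal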). The gist of the method: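 Chemicals first screened in duplicate at 10 uM against recombinant human enzyme produced in insect cells; confirmed actives then run as concentration series. Fluorogenic substrate turnover read by fluorescence after 1 h, normalised to acetonitrile.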

Assay [16] has as its target human CYP1A2, CYP1A2 (gene 1544) (UniProt P05177). As to the kind of experiment: NVS_ADME_hCYP1A2: NovaScreen (NVS) CYP450-related Enzyme Activity (ADME) Assay for human CYP1A2 (AID 2283102; active = hit-call score of the fitted dose curve at least 0.9, where 1 is the maximum;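 also: potency for inhibition since loss of fluorescence marks reduced CYP1A2 activity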). In a few lines:
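Compounds were tested at 10 uM in duplicate against recombinant CYP1A2 produced in insect cells. Enzyme activity was measured by fluorescence 0.5 h after dosing, with loss of signal versus acetonitrile control. Active compounds were re-tested in concentration series.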

E-selectin (Homo sapiens), sequence (P16581 whole entry, looked up): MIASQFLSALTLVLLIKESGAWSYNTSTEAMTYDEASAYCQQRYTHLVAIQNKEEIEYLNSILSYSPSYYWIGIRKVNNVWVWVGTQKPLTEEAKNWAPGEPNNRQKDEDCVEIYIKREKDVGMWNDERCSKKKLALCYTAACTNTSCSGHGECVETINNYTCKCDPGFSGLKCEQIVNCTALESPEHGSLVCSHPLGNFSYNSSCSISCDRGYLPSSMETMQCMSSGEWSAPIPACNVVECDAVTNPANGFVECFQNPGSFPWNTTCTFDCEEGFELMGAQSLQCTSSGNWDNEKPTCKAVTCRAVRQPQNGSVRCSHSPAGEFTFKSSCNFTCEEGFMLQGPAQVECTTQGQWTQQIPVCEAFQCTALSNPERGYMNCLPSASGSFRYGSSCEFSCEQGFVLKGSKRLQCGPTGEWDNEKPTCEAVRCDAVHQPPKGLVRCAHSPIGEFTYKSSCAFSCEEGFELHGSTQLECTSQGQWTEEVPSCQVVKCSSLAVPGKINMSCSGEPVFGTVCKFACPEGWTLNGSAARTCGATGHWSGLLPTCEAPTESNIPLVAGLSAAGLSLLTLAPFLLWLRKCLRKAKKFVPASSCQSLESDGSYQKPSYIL
human CYP1A1, CYP1A1 (gene 1543), sequence (P04798 whole entry, looked up): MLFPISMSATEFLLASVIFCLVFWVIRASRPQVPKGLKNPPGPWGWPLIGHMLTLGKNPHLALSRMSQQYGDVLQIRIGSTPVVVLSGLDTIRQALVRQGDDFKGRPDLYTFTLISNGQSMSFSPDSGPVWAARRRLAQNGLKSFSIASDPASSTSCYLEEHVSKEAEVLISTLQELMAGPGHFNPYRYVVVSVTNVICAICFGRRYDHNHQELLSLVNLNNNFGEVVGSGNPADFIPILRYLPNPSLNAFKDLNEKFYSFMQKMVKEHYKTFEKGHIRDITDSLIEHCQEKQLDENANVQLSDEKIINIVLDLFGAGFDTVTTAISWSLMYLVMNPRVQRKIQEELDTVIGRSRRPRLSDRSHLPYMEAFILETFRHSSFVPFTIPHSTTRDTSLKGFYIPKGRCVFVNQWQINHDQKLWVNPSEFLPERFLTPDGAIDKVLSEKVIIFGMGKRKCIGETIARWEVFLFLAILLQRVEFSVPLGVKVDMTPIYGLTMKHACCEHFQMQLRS
human CYP1A2, CYP1A2 (gene 1544), sequence (P05177 whole entry, looked up): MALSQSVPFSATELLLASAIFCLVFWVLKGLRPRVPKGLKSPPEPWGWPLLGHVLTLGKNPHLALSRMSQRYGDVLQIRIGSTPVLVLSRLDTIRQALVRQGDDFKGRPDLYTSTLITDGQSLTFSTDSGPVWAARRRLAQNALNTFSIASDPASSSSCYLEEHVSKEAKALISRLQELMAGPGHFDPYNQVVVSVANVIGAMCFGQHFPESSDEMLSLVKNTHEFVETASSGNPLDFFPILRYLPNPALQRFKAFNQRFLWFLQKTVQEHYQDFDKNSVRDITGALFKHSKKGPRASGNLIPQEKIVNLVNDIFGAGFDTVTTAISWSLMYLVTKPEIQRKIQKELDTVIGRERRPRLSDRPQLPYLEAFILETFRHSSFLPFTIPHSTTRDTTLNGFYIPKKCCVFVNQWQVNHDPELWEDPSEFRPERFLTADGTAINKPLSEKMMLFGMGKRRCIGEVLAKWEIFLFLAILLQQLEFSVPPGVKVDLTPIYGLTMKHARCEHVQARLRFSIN
human CYP2J2, CYP2J2 (gene 1573), sequence (P51589 whole entry, looked up): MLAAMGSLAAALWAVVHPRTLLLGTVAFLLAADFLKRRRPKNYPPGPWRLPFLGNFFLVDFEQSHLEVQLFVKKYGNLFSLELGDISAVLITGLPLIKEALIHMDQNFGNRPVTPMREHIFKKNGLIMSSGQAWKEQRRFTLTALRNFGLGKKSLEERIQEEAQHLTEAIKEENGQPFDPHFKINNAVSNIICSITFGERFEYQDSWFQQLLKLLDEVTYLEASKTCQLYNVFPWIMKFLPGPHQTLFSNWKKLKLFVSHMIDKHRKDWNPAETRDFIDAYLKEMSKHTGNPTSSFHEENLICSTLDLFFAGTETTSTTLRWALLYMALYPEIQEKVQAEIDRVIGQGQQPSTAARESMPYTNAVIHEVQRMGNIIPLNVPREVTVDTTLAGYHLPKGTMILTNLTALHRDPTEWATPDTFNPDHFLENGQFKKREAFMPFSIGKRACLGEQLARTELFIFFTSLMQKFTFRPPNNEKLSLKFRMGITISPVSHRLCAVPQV

By AC50 is commonly meant the midpoint of the concentration-response curve, whichever way the signal moves. As to `CCCCNC(=O)n1c(NC(=O)OC)nc2ccccc21`, the result in assay [1], in assay [2], in assay [3], in [4] and in assay [5] was inactive. Moreover, the AC50 is 6.25 µM (active) in [6] and 12.3 µM (active) in [7].

As for `CC(C)C1(C)N=C(c2nc3ccccc3cc2C(=O)O)NC1=O` (configuration not stated), the result in [1], in assay [2], in assay [3], in [4], in [5] and in assay [6] was inactive.

With `CC1COC(Cn2cncn2)(c2ccc(Oc3ccc(Cl)cc3)cc2Cl)O1` (configuration not stated), the AC50 in assay [1] was 23.8 µM (active); in assay [2], 13.1 µM (active); in [3], 31.3 µM (active); in assay [4] it was 33.2 µM (active); in [5], 15.8 µM (active); in assay [6] it was 14.7 µM (active). Moreover, the AC50 is 29.6 µM (active) in [7]; 0.706 µM (active) in [8]; 1.63 µM (active) in assay [9]; 1.71 µM (active) in assay [10]; 1.07 µM (active) in [11]; 2.74 µM (active) in [12]. In addition, the AC50 was 0.438 µM (active) in assay [13], 1.34 µM (active) in assay [14] and 25.8 nM (active) in [15].

`COC(=O)C=C(C)OP(=O)(OC)OC`: the result in [1], in assay [2], in assay [3], in [4], in [5] and in assay [6] was inactive.

As for `CON(C)C(=O)Nc1ccc(Cl)c(Cl)c1`, the outcome in assay [1], in assay [2], in assay [3], in [4], in assay [5] and in [6] was inactive. In addition, the outcome in assay [7] and in assay [8] was inactive. In addition, the AC50 in assay [9] was 3.72 µM (active).

`CCCCOC(=O)c1ccccc1C(=O)OCCCC`: the result in [1], in assay [2], in assay [3], in assay [4], in assay [5] and in assay [7] was inactive. Also, the compound was called inactive in assay [8], in assay [9] and in assay [12]. For the same compound, the AC50 in [2] was 20 µM (active); in assay [6], 29.2 µM (active) and 31.4 µM (active); in assay [16], 7.03 µM (active) and 7.88 µM (active); in assay [15] it was 6.73 µM (active) and 7.37 µM (active).

As to `O=C(O)COc1nc(Cl)c(Cl)cc1Cl`, the result in [1], in assay [2], in [3], in [4], in [5] and in assay [6] was inactive.

The values are drawn from PubChem BioAssay (EPA / NIEHS).
